Measured values published in the supplement of paper PMC11732987, “Enantioselective OTUD7B fragment discovery through chemoproteomics screening and high-throughput optimisation” (Communications Chemistry, 2025).

Key:
Assay in all cases: log2 ratio of Biotin-Ahx-Ub-VS probe labelling (fragment/DMSO); higher = less target engagement (more negative = stronger competition), active = hit call of the paper (q ≤ 0.05, log2 ratio ≤ -1)
Conditions in all cases: compound concentration: 200 uM; treatment time: 3 h
OTUD6B = target: T1, OTUD6B (UniProt Q8N6M0)
T1 sequence (whole entry): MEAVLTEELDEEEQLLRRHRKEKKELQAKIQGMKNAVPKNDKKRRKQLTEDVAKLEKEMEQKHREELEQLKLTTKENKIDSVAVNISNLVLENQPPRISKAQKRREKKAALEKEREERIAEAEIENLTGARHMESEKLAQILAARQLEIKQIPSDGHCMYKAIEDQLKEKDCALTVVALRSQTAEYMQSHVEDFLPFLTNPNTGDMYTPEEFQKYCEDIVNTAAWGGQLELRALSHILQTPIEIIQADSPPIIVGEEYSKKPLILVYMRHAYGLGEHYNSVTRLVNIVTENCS
In short: (§1)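 Average log2 ratios of fragment over vehicle were obtained by unpaired t-test from global-median-normalised Spectronaut label-free quantities. Proteins with ≥2 unique peptides were included. HEK293T lysate (495 µg per sample) was treated in triplicate with fragment at 200 µM or vehicle for 3 h, then with Biotin-Ahx-Ub-VS at 0.5 µM final for 1 h, and labelled DUBs were NeutrAvidin-enriched and run by diaPASEF LC-MS/MS.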

OTUD7B = target: T2, OTUD7B (UniProt Q6GQQ9)
T2 sequence (whole entry): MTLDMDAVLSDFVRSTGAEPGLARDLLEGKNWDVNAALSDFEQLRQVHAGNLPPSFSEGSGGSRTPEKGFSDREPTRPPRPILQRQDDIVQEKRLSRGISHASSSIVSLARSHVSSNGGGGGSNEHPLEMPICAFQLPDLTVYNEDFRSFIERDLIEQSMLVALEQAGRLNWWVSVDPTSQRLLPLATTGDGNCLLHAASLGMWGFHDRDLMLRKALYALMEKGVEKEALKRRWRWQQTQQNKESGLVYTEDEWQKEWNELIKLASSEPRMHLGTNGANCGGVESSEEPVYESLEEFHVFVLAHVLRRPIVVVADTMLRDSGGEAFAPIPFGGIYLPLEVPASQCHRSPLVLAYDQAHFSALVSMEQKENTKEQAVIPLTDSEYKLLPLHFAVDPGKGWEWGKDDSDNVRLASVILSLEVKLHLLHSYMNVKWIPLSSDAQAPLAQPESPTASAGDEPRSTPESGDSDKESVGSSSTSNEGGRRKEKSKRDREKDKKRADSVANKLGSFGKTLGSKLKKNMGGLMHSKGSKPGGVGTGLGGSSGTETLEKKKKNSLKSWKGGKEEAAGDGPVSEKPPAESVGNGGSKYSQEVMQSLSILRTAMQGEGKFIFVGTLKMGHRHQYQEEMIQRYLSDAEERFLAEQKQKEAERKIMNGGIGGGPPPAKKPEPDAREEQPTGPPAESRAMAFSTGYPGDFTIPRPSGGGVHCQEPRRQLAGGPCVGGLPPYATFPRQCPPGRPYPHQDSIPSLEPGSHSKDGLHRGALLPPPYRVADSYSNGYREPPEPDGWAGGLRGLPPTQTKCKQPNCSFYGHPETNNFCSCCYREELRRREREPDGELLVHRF
In short: as §1

PRPF8 = PRPF8 (UniProt Q6P2Q9)
In short: as §1

PSMD7 = target: T3, PSMD7 (UniProt P51665)
T3 sequence (whole entry): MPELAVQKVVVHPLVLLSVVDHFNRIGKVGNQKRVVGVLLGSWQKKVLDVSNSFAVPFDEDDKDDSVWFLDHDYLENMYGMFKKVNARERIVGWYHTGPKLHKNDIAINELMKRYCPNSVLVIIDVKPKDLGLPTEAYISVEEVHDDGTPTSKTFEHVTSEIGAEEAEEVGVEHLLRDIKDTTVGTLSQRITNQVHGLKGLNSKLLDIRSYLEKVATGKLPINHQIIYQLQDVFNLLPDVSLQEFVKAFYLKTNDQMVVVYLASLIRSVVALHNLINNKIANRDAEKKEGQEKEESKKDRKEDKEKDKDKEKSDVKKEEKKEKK
In short: as §1

UCHL1 = UCHL1 (UniProt P09936)
In short: as §1

UCHL3 = target: T4, UCHL3 (UniProt P15374)
T4 sequence (whole entry): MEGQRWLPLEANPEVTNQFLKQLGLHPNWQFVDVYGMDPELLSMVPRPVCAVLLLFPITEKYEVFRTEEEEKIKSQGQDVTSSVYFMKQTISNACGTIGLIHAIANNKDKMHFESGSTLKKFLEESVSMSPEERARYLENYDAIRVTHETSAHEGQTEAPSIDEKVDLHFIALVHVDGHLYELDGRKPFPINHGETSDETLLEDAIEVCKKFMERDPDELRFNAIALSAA
In short: as §1

UCHL5 = target: T5, UCHL5 (UniProt Q9Y5K5)
T5 sequence (whole entry): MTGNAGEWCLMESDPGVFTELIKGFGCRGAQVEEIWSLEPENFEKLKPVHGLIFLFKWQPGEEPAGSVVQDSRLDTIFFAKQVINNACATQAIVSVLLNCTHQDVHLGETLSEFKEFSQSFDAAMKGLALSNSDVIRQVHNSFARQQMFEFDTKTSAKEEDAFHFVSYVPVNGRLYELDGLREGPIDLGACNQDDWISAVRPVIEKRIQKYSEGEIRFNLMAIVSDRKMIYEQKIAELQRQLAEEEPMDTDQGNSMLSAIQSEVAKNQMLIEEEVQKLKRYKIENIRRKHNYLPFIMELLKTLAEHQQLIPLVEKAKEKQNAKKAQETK
In short: as §1

USP10 = USP10 (UniProt Q14694)
In short: as §1

USP15 = target: T6, USP15 (UniProt Q9Y4E8)
T6 sequence (whole entry): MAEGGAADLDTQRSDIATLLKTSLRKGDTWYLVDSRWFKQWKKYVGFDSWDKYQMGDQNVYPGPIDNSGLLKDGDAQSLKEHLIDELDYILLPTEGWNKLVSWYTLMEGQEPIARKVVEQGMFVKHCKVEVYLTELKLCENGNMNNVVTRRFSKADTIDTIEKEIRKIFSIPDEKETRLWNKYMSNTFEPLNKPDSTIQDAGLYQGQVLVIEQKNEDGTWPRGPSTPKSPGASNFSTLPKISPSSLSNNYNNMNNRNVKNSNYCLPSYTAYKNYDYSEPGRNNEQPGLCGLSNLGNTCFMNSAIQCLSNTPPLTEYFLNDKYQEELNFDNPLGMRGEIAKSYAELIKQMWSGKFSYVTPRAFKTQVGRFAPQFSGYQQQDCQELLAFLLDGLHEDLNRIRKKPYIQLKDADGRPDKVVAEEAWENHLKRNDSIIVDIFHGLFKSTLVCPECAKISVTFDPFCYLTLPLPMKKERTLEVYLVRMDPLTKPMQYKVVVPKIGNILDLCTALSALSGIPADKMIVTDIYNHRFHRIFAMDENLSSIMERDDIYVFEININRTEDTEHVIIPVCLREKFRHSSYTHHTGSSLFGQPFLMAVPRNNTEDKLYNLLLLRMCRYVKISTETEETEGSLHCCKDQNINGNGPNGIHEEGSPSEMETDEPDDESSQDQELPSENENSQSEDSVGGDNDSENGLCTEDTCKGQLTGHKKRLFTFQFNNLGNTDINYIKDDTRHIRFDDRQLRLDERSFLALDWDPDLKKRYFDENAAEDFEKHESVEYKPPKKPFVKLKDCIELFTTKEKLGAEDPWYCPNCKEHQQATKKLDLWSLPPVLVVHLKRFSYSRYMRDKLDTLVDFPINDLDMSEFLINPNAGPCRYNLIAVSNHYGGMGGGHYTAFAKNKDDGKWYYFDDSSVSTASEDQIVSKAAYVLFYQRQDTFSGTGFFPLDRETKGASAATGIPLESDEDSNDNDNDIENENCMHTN
In short: as §1

USP16 = USP16 (UniProt Q9Y5T5)
In short: as §1

Measured: log2 ratio of Biotin-Ahx-Ub-VS probe labelling

Sequence of UCHL1 (P09936 whole entry, looked up): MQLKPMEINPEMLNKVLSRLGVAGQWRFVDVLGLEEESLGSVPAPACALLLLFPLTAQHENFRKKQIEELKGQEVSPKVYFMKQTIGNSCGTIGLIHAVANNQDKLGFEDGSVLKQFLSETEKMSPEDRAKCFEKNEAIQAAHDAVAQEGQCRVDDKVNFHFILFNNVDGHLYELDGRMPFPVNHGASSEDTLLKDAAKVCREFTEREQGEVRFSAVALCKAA
Sequence of USP16 (Q9Y5T5 whole entry, looked up): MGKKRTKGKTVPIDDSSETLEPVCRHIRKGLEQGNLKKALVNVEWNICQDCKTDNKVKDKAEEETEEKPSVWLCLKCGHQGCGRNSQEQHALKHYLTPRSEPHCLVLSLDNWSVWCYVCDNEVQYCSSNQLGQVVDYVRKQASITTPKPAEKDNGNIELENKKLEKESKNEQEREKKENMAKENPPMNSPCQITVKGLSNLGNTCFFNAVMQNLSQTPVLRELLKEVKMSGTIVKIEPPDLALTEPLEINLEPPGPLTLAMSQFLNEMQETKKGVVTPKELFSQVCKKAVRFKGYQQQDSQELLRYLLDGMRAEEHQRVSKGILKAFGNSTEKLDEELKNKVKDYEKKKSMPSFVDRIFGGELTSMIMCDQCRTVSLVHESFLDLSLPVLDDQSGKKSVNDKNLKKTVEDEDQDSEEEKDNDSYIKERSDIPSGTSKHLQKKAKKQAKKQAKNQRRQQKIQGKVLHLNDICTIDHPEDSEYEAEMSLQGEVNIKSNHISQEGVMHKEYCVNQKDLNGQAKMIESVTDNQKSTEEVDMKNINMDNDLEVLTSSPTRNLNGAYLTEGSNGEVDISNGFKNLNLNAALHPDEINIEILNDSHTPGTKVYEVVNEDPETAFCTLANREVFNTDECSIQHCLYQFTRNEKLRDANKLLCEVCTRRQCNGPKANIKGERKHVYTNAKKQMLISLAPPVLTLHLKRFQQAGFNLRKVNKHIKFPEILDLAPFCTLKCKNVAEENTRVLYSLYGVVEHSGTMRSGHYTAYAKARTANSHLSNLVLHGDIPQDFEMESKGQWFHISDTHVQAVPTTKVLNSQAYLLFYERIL
Sequence of USP10 (Q14694 whole entry): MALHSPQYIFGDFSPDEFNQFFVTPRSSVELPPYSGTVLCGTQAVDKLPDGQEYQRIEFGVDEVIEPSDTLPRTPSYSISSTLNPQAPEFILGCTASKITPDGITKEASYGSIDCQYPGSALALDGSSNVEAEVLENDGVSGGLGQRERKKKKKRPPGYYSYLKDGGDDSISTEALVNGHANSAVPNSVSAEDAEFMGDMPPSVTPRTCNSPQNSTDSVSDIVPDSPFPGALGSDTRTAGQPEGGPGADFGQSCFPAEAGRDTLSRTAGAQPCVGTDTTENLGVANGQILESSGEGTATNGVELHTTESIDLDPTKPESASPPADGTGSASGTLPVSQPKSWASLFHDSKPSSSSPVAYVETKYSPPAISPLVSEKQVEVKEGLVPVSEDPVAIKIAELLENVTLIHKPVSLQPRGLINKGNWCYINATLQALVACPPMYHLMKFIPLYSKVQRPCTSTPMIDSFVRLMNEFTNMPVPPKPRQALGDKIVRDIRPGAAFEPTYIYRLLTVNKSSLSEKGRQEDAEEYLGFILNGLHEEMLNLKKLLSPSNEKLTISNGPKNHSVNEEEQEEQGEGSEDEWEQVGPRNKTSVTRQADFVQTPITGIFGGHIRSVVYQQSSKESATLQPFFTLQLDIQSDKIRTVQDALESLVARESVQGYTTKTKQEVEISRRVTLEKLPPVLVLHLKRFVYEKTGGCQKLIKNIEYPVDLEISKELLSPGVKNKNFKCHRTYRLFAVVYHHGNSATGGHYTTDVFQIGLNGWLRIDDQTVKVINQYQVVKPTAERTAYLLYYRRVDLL

O=C(CCl)N1CCC(C(O)c2ccc(F)cc2)CC1 (stereo not given)
inactive: OTUD6B 0.0694 | OTUD7B -0.134 | PRPF8 -0.0885 | PSMD7 -0.0381 | UCHL3 0.426 | UCHL5 0.12 | USP10 -0.257 | USP15 0.278 | USP16 0.191
active: UCHL1 -1.31
